Compound activity: PubChem BioAssay, National Center for Advancing Translational Sciences (NCATS)
TGFb SMAD3 inh: blocks TGF-b signaling; HepG2 CAGA-GFP TGF-b/SMAD3 reporter, GFP fluorescence, 18 h; TGF-beta stimulated, 500 pg/mL final; Potency, µM (highest dose often 46.1 µM), without a hit: at the top dose activity, negative = inhibition, hits mostly inhibitors; actives 1.2% (n = 410,000); AID 588855; note: potency is the fitted concentration of half-maximal effect; % is set by controls: 0 for no effect and ±100 for the full control effect; nearly all actives have a fitted effect of over 65% in size
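GFP signal (ex488/em500-530) from TGF-beta-stimulated HEPG2 CAGA-GFP cells, 500 pg/mL final, 18 h at 37 degrees C in DMEM plus 1% FBS, normalized to unstimulated and DMSO-stimulated controls.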
Giardia killer: Giardia lamblia killing | Giardia lamblia trophozoite viability | activity change, % at 7.66 µM, hits read low | actives 0.15% (n = 340,000); in the data active = activity change below about -80%; inconclusive = between about -30% and that limit;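 note: parasites exposed to compound for two days anaerobically before the ATP read; % is set by controls: 0 for no effect and ±100 for the full control effect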
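Media and compound were dispensed first, then trophozoites at 100 cells/well; plates sat 48 hrs at 37 deg C without oxygen before ATP luminescence reagent was added and read after 15-30 min at room temperature.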
ATXN2 expr inh: ATXN2 expression inhibition; actives 0.72% (n = 360,000); AID 1745845; Potency, µM (highest dose often 57 µM), inactives show top-dose activity change, negative = inhibition, most hits filed as inhibitors; HEK-293 ATXN2-luciferase reporter, luminescence, 24 h; note: potency is the fitted concentration of half-maximal effect; % is set by controls: 0 for no effect and ±100 for the full control effect; nearly all actives have a fitted effect of over 55% in size
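ATXN2-luciferase reporter cells (luciferase flanked by upstream and downstream ATXN2 gene portions) were treated 24 h at 37 °C with compounds at up to 57 uM. SteadyGlo luminescence gave expression; GF-AFC fluorescence gave viability.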
ATXN viability: reduces viability in counter-screen for ATXN expression inhibitors; actives 0.49% (n = 400,000); AID 651635; Potency, µM (titrated, usually from 56.7 µM), usual class: cytotoxic; S2 cells (HEK-293 line with an ATXN2-luciferase reporter) viability, CellTiter-Fluor protease fluorescence, 24 h; note: potency is the fitted concentration of half-maximal effect; nearly all actives have a fitted effect of over 40% in size
uPA generation: cell surface uPA generation inhibition | Potency, µM (highest dose often 38.3 µM), for inactives: at the highest dose activity change, negative = inhibition, hits mostly inhibitors | cell surface uPA generation assay, qHTS | AID 540303 | actives 0.31% (n = 330,000); active = well fitted inhibition curve with a large enough effect; inconclusive = small, poorly fitted or top-dose-only effect; inactive = no such curve, though single readings can be large or run the other way; tested in mouse RAW 264.7 cells; note: potency is the fitted concentration of half-maximal effect; % is set by controls: 0 for no effect and ±100 for the full control effect; nearly all actives have a fitted effect of over 55% in size
HepG2 tox-1: HepG2 cytotoxicity, counter-screen for TGF-b inhibitors. AID 588856. actives 0.76% (n = 410,000). HepG2 CAGA-GFP viability, ATP luminescence, 18 h. Potency, µM (doses to about 46.1 µM), for the others: at the top dose activity change, negative = cytotoxicity, usual class: cytotoxic; note: potency is the fitted concentration of half-maximal effect
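CellTiter-Glo luminescence gave cytotoxicity after 18 hours at 37 degrees C. The cells were HepG2 CAGA-GFP in 1% FBS DMEM, stimulated with 500 pg/mL TGF-beta after compound addition. %Activity was normalised to no-cell wells (complete cell-killing) and DMSO (no toxicity), and curves were fitted and classified.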
TGFb CAGA inh: confirmation of TGF-b signaling inhibitors in HepG2 reporter cells | shares compounds with TGFb SMAD3 inh | HepG2 CAGA-GFP TGF-b reporter, GFP fluorescence, 18 h; cells stimulated with TGF-beta, 500 pg/mL | Potency, µM (titrated, usually from 46.1 µM), for the others: at the top dose activity, negative = inhibition, actives largely listed as inhibitors | actives 63% (n = 1,600); note: potency is the fitted concentration of half-maximal effect; % is set by controls: 0 for no effect and ±100 for the full control effect; nearly all actives have a fitted effect of over 65% in size
HepG2 tox-2: counter-screen for TGF-b inhibitors: cytotoxicity in HepG2 cells | shares compounds with TGFb SMAD3 inh | HepG2 CAGA-GFP viability, ATP luminescence, 18 h; cells stimulated with TGF-beta, 500 pg/mL | Potency, µM (top dose mostly 46.1 µM), for inactives: top-dose activity, negative = cytotoxicity, actives largely listed as inhibitors | actives 27% (n = 1,600) | AID 720535; note: potency is the fitted concentration of half-maximal effect; % is set by controls: 0 for no effect and ±100 for the full control effect; nearly all actives have a fitted effect of over 70% in size
TGFb CCL64 inh: orthogonal confirmation of TGF-b inhibitors in CCL64 cells; shares compounds with TGFb SMAD3 inh; CCL64 CAGA-GFP reporter, TGF-b stimulated, GFP fluorescence, 18 h; Potency, µM (doses to about 46.1 µM), inactives show at the top dose activity, negative = inhibition, most hits filed as inhibitors; actives 41% (n = 1,600); AID 720536; note: potency is the fitted concentration of half-maximal effect; nearly all actives have a fitted effect of over 65% in size
COP TGFb inh: validation of TGF-b inhibitors in HepG2 COP promoter reporter. shares compounds with TGFb SMAD3 inh. HepG2 COP-GFP TGF-b reporter, GFP fluorescence, 18 h; cells stimulated by added recombinant TGF-beta. Potency, µM (titrated, usually from 46.1 µM), without a hit: at the top dose activity, negative = inhibition, actives largely listed as inhibitors. actives 3% (n = 1,600); note: potency is the fitted concentration of half-maximal effect; nearly all actives have a fitted effect of over 70% in size
Active calls of the source: *. Hits are enriched below; roughly 2.6% of the tested compounds scored in any of these assays. Unless noted, calls come from the whole dose curve; as a rule, active = well fitted curve in the direction sought with a large enough effect; inconclusive = small, poorly fitted or top-dose-only effect, or another doubt; inactive = no such curve, though single readings can be large; an effect the other way counts as inactive or inconclusive.

`CCOC(=O)C1=C(CC)Nc2ccccc2N=C1NC(=O)Nc1ccc(Cl)c(Cl)c1` gave TGFb SMAD3 inh 7.1µM*, Giardia killer -4, ATXN2 expr inh inconclusive, ATXN viability inconclusive, uPA generation -5%, HepG2 tox-1 -36%, TGFb CAGA inh 18µM*, HepG2 tox-2 inconclusive, TGFb CCL64 inh 6.5µM* and COP TGFb inh 81%.
CCc1ccccc1N1CCN(S(=O)(=O)c2cc(OC)ccc2OC)CC1 was read as TGFb SMAD3 inh inconclusive, Giardia killer -14, ATXN2 expr inh 10%, ATXN viability inactive, uPA generation -8%, HepG2 tox-1 -3%, TGFb CAGA inh 26µM*, HepG2 tox-2 inconclusive, TGFb CCL64 inh inconclusive and COP TGFb inh 27%.
CCC1CN(CCNC(=O)c2cccc3nccnc23)Cc2cc(OC)ccc2O1 (stereo not drawn) was read as ATXN viability inactive.
COc1ccc2cc([C@H](C)C(=O)N(C)Cc3ccccc3N3CCCC3)ccc2c1 was read as TGFb SMAD3 inh 10µM*, Giardia killer -4, ATXN2 expr inh -23%, ATXN viability inactive, uPA generation 4%, HepG2 tox-1 -30%, TGFb CAGA inh 8.2µM*, HepG2 tox-2 inconclusive, TGFb CCL64 inh inconclusive and COP TGFb inh 34%.
CN(CCOc1ccccc1)C(=O)C1CCN(C(=O)c2ccc(F)cc2)CC1 was read as TGFb SMAD3 inh inconclusive, Giardia killer -16, ATXN2 expr inh -5%, ATXN viability inactive, uPA generation -5%, HepG2 tox-1 0%, TGFb CAGA inh -16%, HepG2 tox-2 10%, TGFb CCL64 inh -4% and COP TGFb inh 12%.
Cc1ncc2c(c1CNS(=O)(=O)N(C)C)CCN(C(=O)/C=C/c1ccccc1F)C2 was read as ATXN viability inactive.
Screening CCc1cc2c(=O)c(-c3cnn(-c4ccccc4)c3)c(C)oc2cc1OCC(=O)Nc1ccc(F)c(F)c1 returned TGFb SMAD3 inh -2%, Giardia killer 3, ATXN2 expr inh -5%, ATXN viability inactive, uPA generation -1% and HepG2 tox-1 8%.
For CC(C)C(=O)N1CCN(c2ccc(NC(=O)c3ccc([N+](=O)[O-])o3)cc2)CC1 the results were TGFb SMAD3 inh inconclusive, Giardia killer inconclusive, ATXN2 expr inh 15%, ATXN viability inactive, uPA generation -13%, HepG2 tox-1 -37%, TGFb CAGA inh 5.8µM*, HepG2 tox-2 10µM*, TGFb CCL64 inh inconclusive and COP TGFb inh -22%.
For CN(C(=O)c1ccc(NC(=O)Cc2cccc(NC(=O)C3CCN(C(=O)CCc4ccccc4)CC3)c2)cc1)C1CCCC1 the results were TGFb SMAD3 inh 13µM*, Giardia killer inconclusive, ATXN2 expr inh -16%, ATXN viability inactive, uPA generation 7%, HepG2 tox-1 -10%, TGFb CAGA inh inconclusive, HepG2 tox-2 -2%, TGFb CCL64 inh 13% and COP TGFb inh 7%.
For CC1=C(c2ccc(C)c(C)c2)S(=O)(=O)N(Cc2ccc(C(=O)NCc3cccc(C)c3)cc2)C1=O the results were TGFb SMAD3 inh 0% and HepG2 tox-1 3%.
Screening CCOC(=O)c1sc2nc(CSc3ccccc3)nc(N3CCC(C(N)=O)CC3)c2c1C returned TGFb SMAD3 inh inconclusive, Giardia killer -1, ATXN2 expr inh inconclusive, ATXN viability inconclusive, uPA generation 2% and HepG2 tox-1 -27%.
For CCCOc1ccc(F)cc1-c1cc(C(=O)Nc2ccc(C)c(NS(C)(=O)=O)c2)[nH]n1 the results were TGFb SMAD3 inh 18µM*, ATXN2 expr inh 0%, ATXN viability inactive, HepG2 tox-1 -30%, TGFb CAGA inh inconclusive, HepG2 tox-2 inconclusive, TGFb CCL64 inh 23µM* and COP TGFb inh 50%.
For O=C(C1CCOC1)N1CCOc2ccc(CN3CCC(Oc4cccnc4)CC3)cc2C1 (stereo not drawn) the results were ATXN viability inactive.
NC(=O)c1oc2ccccc2c1NC(=O)c1ccc([N+](=O)[O-])o1 was read as TGFb SMAD3 inh 7.1µM*, Giardia killer -88*, ATXN2 expr inh inconclusive, ATXN viability inconclusive, uPA generation -4%, HepG2 tox-1 -31%, TGFb CAGA inh 4.6µM*, HepG2 tox-2 23µM*, TGFb CCL64 inh inconclusive and COP TGFb inh 51%.
COc1ccc2[nH]c3c(N4CCc5ccccc5C4)ncnc3c2c1 was read as TGFb SMAD3 inh 7.1µM*, Giardia killer 13, ATXN2 expr inh inconclusive, ATXN viability inconclusive, uPA generation inconclusive, HepG2 tox-1 -52%, TGFb CAGA inh inconclusive, HepG2 tox-2 23µM*, TGFb CCL64 inh 18µM* and COP TGFb inh inconclusive.
`Clc1nc(Cl)nc(N(c2ccccc2)c2ccccc2)n1` gave TGFb SMAD3 inh inconclusive, Giardia killer 0, ATXN2 expr inh -1%, ATXN viability inactive, uPA generation -3%, HepG2 tox-1 -46%, TGFb CAGA inh inconclusive, HepG2 tox-2 inconclusive, TGFb CCL64 inh inconclusive and COP TGFb inh 36%.
Screening COc1cc(CNC(=O)c2cnn(-c3ncc4c(n3)-c3ccccc3CC4)c2C)cc(OC)c1OC returned ATXN viability inactive.
